# Source: PubChem BioAssay AID651815 (National Center for Advancing Translational Sciences (NCATS), 2012)
# Hit rate of the full screen: of about 2,100 compounds, about 1,100 (52%) were called active. Inconclusive results (about 29%) are left out. The set was probably picked from earlier hits. Some of the results follow. A number with no mark means an inactive call. Calls come from the whole dose curve; as a rule, active = well fitted inhibition curve with a large enough effect; inconclusive = small, poorly fitted or top-dose-only effect; inactive = no such curve, though single readings can be large or run the other way.
# Molecular target: DNA dC->dU-editing enzyme APOBEC-3F (Homo sapiens) (UniProt Q8IUX4)
# Assay: qHTS for inhibitors of Vif-A3F interactions: Cherry picks counterscreen; note: nearly all actives have a fitted effect of over 65% in size
# Conditions: HeLa A3F-eYFP/Vif cells, eYFP fluorescence, 24 h; series mostly up to 46.1 µM; activity, negative = inhibitor: at the top concentration
# Summary of the method: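 Rescue of Vif-driven A3F-eYFP degradation read as cellular eYFP fluorescence after 24 h compound exposure (several concentrations) in stable HeLa cells; MG132 (2 mM stock) as positive control.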
# % is set by controls: 0 for no effect and ±100 for the full control effect; potency is the fitted concentration of half-maximal effect.
# DNA dC->dU-editing enzyme APOBEC-3F (Homo sapiens), sequence (Q8IUX4 whole entry, looked up): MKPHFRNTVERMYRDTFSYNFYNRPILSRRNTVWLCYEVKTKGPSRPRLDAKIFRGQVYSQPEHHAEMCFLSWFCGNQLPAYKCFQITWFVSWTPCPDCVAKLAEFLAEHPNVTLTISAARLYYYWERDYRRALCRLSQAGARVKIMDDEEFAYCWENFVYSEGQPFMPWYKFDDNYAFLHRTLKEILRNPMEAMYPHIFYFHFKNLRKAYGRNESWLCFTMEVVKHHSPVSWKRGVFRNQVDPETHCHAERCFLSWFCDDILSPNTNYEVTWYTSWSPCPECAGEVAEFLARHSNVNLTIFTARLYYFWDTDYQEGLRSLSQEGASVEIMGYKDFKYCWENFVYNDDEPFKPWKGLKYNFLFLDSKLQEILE
SMILES,Potency,"activity, negative = inhibitor"
Cc1cc(/C=C/c2ccnc3ccccc23)ccc1N(C)C,10.3 µM (active),–
Fc1ccc(CNc2nc3ccc(Cl)cc3n3nnnc23)cc1,6.51 µM (active),–
O=C1c2cccc3c([N+](=O)[O-])c(O)cc(c23)C(=O)N1Nc1ccccc1,23.1 µM (active),–
COCCNC(=S)NN=C1CCCCCC1,–,0.562%
COc1ccc(Nc2nc3cc(C)ccc3cc2C#N)c(OC)c1,1.58 µM (active),–
COc1cccc(Cn2c(-c3nonc3NC(C)=O)nc3ccccc32)c1,9.2 µM (active),–
O=S(=O)(Nc1nc2ccccc2nc1Nc1cccc(S(=O)(=O)N2CCCCC2)c1)c1ccccc1,18.4 µM (active),–
Cc1cc(/C=C2\SC(=S)N(C)C2=O)c(C)n1-c1ccc(O)cc1,18.4 µM (active),–
CCS(=O)(=O)Nc1cccc(C2=NN(C(=O)c3ccco3)C(c3ccco3)C2)c1 (configuration not stated),11.2 µM (active),–
O=C(c1[nH]c(C(F)(F)F)nc1-c1ccccc1)N1CCN(c2ccccc2)CC1,2.23 µM (active),–
NNC(=O)c1oc2nc(-c3ccccc3)cc(-c3ccco3)c2c1N,16.4 µM (active),–
O=C(N/N=C/c1ccc2c(c1)OCO2)c1cc(-c2ccco2)nc2ccccc12,12.5 µM (active),–
CCOC(=O)c1c(Nc2ccc(Cl)cc2)sc(/C=C2\C=Nc3ccccc32)c1O,14.6 µM (active),–
COc1cc(-c2noc(C)c2/C=C/c2cccc([N+](=O)[O-])c2)cc(OC)c1OC,1.58 µM (active),–
CN(C)c1ccc(/C=C(/C#N)C(=O)Nc2nc3c(s2)CCN(Cc2ccccc2)C3)cc1,0.314 µM (active),–
Nc1c(C(=O)N/N=C/c2cccnc2)oc2nc(-c3ccccc3)cc(-c3ccco3)c12,4.11 µM (active),–
COc1ccc2nc(SCC(=O)N3CC(=O)Nc4ccccc43)c(C#N)cc2c1,16.4 µM (active),–
COc1ccc(C(=O)c2sc3nc(-c4ccc(C)cc4)cc(C(F)(F)F)c3c2N)cc1,5.17 µM (active),–
Cc1ccc(-c2cc(-c3ccco3)c3c(N)c(C(=O)NN)oc3n2)cc1,14.6 µM (active),–
O=[N+]([O-])c1ccc(N/N=C/c2c[nH]c3ccccc23)cc1,16.4 µM (active),–
COc1ccc(-n2cc3c(-c4cccc(Br)c4)nnc(C)c3n2)cc1,–,-21.6%
CCOc1ccccc1Nc1nnc(-c2cc3cc(OC)ccc3oc2=O)s1,9.2 µM (active),–
Cc1cc(C)cc(NC(=S)NC(=O)C2CC2)c1,–,1.05%
Cc1cc2c(cc(C(=O)OCC(=O)NCc3cccs3)n2C(C)C)o1,1.77 µM (active),–

SMILES,Potency,"activity, negative = inhibitor"
COc1cc(NC(=O)C2=C(N3CCOCC3)/C(=C\c3ccc(N(C)C)cc3)CCC2)cc(OC)c1OC,5.59 µM (active),–
COc1cc(-c2nc3ccc(C)cn3c2NCc2ccccc2)ccc1SC1CCCCC1,–,0.399% [at 36.9 µM]
CN(C)c1ccc(/C=C/c2ccnc3ccccc23)cc1C=O,6.51 µM (active),–
C[C@]12CCC[C@H](O1)c1c(cc3c(c1O)C(=O)c1c(O)cc(O)cc1C3=O)O2,20.6 µM (active),–
COC(=O)C1C2CC3c4[nH]c5cc(OC)ccc5c4CCN3CC2CC(OC2CCCCO2)C1OC (configuration not stated),–,-27.1%
O=C(NC(=S)N1CCN(c2ccccn2)CC1)c1ccccc1,–,12.7%
CCN(CC)c1ccc(/C=N/N=C(N)N)c(O)c1,4.44 µM (active),–
CC[N+](C)(C)c1ccc(/C=C/c2ccncc2)cc1,20.6 µM (active),–
CCN(C)c1ccc(/C=C/c2ccnc3ccccc23)cc1,23.1 µM (active),–
COc1ccc(NC(=O)c2sc3nc(-c4cccnc4)ccc3c2N)cc1OC,5.8 µM (active),–
COc1ccc(NS(=O)(=O)c2cc([N+](=O)[O-])ccc2N/N=C/c2c(C)[nH]c3ccccc23)cc1,10.3 µM (active),–
COc1ccc(C(=O)C[n+]2cccc3cc(Cl)ccc32)cc1,20.6 µM (active),–
COc1cc(/C=C(\C#N)c2nc3ccccc3[nH]2)ccc1O,–,32.8%
CCOc1ccc(-c2cc(C(=O)N/N=C(\C)c3cccnc3)c3ccccc3n2)cc1,–,-1.35% [at 36.9 µM]
CS(=O)(=O)N1N=C(c2ccccc2)CC1c1ccc2c(c1)OCO2 (configuration not stated),14 µM (active),–
Nc1c(C(=O)c2ccc(Cl)cc2)sc2nc3c(cc12)CCC3,18.4 µM (active),–
COc1c(-c2ccc(O)c(O)c2)oc2cc(O)cc(O)c2c1=O,12.5 µM (active),–
Nc1c(C(=O)c2ccccc2)sc2nsc(SCCN3CCOCC3)c12,7.31 µM (active),–
CCN1CCc2c(sc(-n3cccc3)c2C(C)NC(=O)Nc2ccc(C(=O)OC)cc2)C1 (configuration not stated),–,8.59%
N#C/C(=C\c1cccc(O)c1)c1nc2ccccc2o1,7.9 µM (active),–
CC(=O)Nc1sc(/C(C#N)=C\c2cccc(Cl)c2)nc1-c1ccc(C)cc1,11.6 µM (active),–
COc1ccc(C)cc1NCc1cc(=O)oc2cc(-c3ccccc3)c(O)cc12,–,-25.1% [at 36.9 µM]
Cc1cc(C(=O)N/N=C/c2ccc3c(c2)OCO3)c2ccccc2n1,4.44 µM (active),–
